Data on 11 compounds can be found in PubChem BioAssay (EPA / NIEHS).

Structures are written as SMILES. Calls of active or inactive are those of the source. The calls were made as follows: active = hit-call score of the fitted dose curve at least 0.9, where 1 is the maximum; inconclusive = response in the unintended direction; inactive = score below 0.9.

This experiment has as its system rat CYP2C6, gene 293989. The experiment in a line: NVS_ADME_rCYP2C6: NovaScreen (NVS) CYP450-related Enzyme Activity (ADME) Assay for rat CYP2C6 (AID 2283120). On the procedure: NVS_ADME_rCYP2C6 is a biochemical, single-readout assay that uses extracted gene-proteins in a cell-free assay. Measurements were taken 1 hour after chemical dosing in a 96-well plate.NVS_ADME_rCYP2C6 is one of one assay component(s) measured or calculated from the NVS_ADME_rCYP2C6 assay. It is designed to make measurements of enzyme activity, a form of enzyme reporter, as detected with fluorescence intensity signals by Fluorescence technology.Data from the assay component NVS_ADME_rCYP2C6 was analyzed into 1 assay endpoint. This assay endpoint, NVS_ADME_rCYP2C6, was analyzed in the positive analysis fitting direction relative to Acetonitrile as the negative control and baseline of activity. Using a type of enzyme reporter, loss-of-signal activity can be used to understand changes in the enzymatic activity as they relate to the gene Cyp2c6v1. Furthermore, this assay endpoint can be referred to as a primary readout, because this assay has produced multiple assay endpoints where this one serves a enzymatic activity function. To generalize the intended target to other relatable targets, this assay endpoint is annotated to the cyp intended target family, where the subfamily is xenobiotic metabolism.
Binding assays used specific radioligands (tritiated, iodinated) with non-radioactive competitive displacement ligands in agonist or antagonist protocols (as indicated) and various reference compounds and inhibitors to titrate specific binding to receptors and transporters. Most enzyme assays (CYPs, kinases, phosphatases, proteases, HDACs) used recombinant protein and specific substrates (fluorescence mostly, some colorimetric and radioactive) and inhibitors, followed by a biochemical separation of substrate and product. All assays for the biochemical HTS were initially run in duplicate at a single concentration (10 uM for CYP450 assays and 25 uM for all others). Assay-chemical combinations meeting a pre-defined threshold (e.g., 30% inhibition and other criteria defined below) were then run in singleton concentration-response format with maximum concentration of 20 uM for CYPs and 50 uM for all others. Each assay was run with positive and negative controls, and concurrent controls on every plate. The follow-up (secondary) screen tested active chemical-pairs in concentration series, as well as a few additional assays not tested in the primary screen, some selected negative inactives, and several cases re-run in the concentration series for confirmatory purposes.
`CCOC(=O)CC(SP(=S)(OC)OC)C(=O)OCC` (stereo unspecified): the half-maximal activity concentration (AC50) is 0.0501 µM (active). The figure for `CCOP(=S)(OCC)SCn1c(=O)oc2cc(Cl)ccc21` is 0.336 µM (active); for `CN(C)C(=S)SSC(=S)N(C)C` it is 1.28 µM (active). Under `COc1ccc(C(c2ccc(OC)cc2)C(Cl)(Cl)Cl)cc1` stands 9.6 µM (active); under `CCCC1COC(Cn2cncn2)(c2ccc(Cl)cc2Cl)O1` (stereo unspecified), 2.45 µM (active). Under `N#CC(CCc1ccc(Cl)cc1)(Cn1cncn1)c1ccccc1` (stereo unspecified) stands 1.44 µM (active); under `CO/C=C(/C(=O)OC)c1ccccc1Oc1cc(Oc2ccccc2C#N)ncn1`, 2.12 µM (active).

Regarding `CCCN(CCC)c1c([N+](=O)[O-])cc(S(N)(=O)=O)cc1[N+](=O)[O-]`, the AC50 was 7.63 µM (active). The figure for `CC1COC(Cn2cncn2)(c2ccc(Oc3ccc(Cl)cc3)cc2Cl)O1` (stereo unspecified) is 1.56 µM (active).

Consider `OC(c1ccc(Cl)cc1)(c1cncnc1)c1ccccc1Cl` (stereo unspecified), for which the concentration at half-maximal activity (AC50) is 1.39 µM (active). Under `CS/C(C)=N/OC(=O)N(C)SN(C)C(=O)O/N=C(\C)SC` stands 3.63 µM (active).
